We go through eleven molecules from article PMC12529666, “Dysregulation of AGO2-miRNA dynamics underlies the AGO2-associated Lessel–Kreienkamp syndrome”.

What all share (experiment): RNA Bind-n-Seq (nitrocellulose filter binding and sequencing); miR-122 guide loaded in AGO2; 60 min incubation; 30 mM Tris pH 8.0, 100 mM potassium acetate, 2 mM magnesium acetate, 0.5 mM TCEP, 0.005% NP-40, 0.01 mg/ml yeast tRNA; 3 nM AGO2-miR-122, 100 nM RNA library; 60; high values mean tight binding
What all share (details): protein: recombinant; tags: His6 (N-terminal, pFastBac HTA)

The target of one assay is AGO2 L192P (Homo sapiens, UniProt Q9UKV8 1-859, L192P;S387D;S824A;S828D;S831D;S834A). A digest of the protocol:
(§1)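 His-tagged AGO2 was expressed in Sf9 insect cells by baculovirus, loaded with a synthetic guide RNA, and purified by Ni-NTA and a biotinylated capture oligo. Bound RNA was extracted, reverse-transcribed, barcode-amplified and Illumina-sequenced. Fold enrichment is each sequence's read fraction divided by its input-library read fraction.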

The target in a further assay is AGO2 A367P (Homo sapiens, UniProt Q9UKV8 1-859, A367P;S387D;S824A;S828D;S831D;S834A). An outline of the steps: as §1
Sequence of AGO2 A367P (Q9UKV8 whole entry A367P/S387D/S824A/S828D/S831D/S834A): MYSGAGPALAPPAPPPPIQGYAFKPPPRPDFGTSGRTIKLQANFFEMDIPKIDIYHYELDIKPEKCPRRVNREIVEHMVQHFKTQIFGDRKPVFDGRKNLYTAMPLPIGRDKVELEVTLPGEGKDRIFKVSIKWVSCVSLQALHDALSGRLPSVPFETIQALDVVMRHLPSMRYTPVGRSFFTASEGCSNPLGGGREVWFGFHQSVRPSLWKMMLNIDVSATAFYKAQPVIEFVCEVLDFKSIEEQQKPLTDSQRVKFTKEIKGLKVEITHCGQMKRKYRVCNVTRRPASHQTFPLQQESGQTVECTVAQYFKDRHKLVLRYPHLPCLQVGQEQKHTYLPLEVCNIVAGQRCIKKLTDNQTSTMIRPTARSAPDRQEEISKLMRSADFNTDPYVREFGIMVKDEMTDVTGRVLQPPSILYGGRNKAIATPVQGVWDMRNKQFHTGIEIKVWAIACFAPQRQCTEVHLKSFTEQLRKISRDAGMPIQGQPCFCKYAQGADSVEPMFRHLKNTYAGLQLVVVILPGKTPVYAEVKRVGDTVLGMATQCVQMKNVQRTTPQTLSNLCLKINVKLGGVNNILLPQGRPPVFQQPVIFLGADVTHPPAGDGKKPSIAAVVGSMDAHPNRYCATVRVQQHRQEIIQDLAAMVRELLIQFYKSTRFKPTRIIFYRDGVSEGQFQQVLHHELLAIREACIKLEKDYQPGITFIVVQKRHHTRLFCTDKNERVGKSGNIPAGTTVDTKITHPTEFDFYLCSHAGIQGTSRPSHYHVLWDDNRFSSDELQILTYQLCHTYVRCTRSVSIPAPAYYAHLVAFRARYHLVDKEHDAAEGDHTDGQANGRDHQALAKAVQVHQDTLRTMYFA
The next assay deals with AGO2 T357M (Homo sapiens, UniProt Q9UKV8 1-859, T357M;S387D;S824A;S828D;S831D;S834A). An outline of the steps:
as §1

A further assay concerns the target AGO2 F182del (Homo sapiens, UniProt Q9UKV8 1-859, S387D;S824A;S828D;S831D;S834A;del182-182). An outline of the steps:
as §1

Sequence of AGO2 F182del (Q9UKV8 other isoform, or with tags, fused parts or gaps S387D;S824A;S828D;S831D;S834A;del182-182): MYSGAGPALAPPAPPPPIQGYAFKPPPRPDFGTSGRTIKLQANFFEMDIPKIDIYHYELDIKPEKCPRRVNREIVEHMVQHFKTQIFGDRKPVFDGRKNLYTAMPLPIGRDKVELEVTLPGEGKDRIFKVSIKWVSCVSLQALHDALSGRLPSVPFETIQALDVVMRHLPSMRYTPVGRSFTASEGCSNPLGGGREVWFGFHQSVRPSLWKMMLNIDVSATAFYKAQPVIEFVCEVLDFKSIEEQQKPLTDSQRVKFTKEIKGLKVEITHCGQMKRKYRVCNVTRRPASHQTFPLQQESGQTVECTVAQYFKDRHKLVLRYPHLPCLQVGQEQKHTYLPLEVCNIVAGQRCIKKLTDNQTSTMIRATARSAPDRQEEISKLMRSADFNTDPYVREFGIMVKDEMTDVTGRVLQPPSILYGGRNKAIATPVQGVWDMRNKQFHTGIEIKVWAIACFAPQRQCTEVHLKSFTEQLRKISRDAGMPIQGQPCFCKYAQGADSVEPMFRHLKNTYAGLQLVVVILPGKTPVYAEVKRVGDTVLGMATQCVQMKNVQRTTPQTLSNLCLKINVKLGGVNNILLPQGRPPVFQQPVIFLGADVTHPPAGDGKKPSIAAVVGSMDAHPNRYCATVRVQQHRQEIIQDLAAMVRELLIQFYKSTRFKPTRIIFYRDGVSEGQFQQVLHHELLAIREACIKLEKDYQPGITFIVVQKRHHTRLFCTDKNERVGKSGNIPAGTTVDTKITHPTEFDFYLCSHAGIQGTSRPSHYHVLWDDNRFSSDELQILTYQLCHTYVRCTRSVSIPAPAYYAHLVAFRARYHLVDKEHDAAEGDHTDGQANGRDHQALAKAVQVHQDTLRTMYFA
Sequence of AGO2 T357M (Q9UKV8 whole entry T357M/S387D/S824A/S828D/S831D/S834A): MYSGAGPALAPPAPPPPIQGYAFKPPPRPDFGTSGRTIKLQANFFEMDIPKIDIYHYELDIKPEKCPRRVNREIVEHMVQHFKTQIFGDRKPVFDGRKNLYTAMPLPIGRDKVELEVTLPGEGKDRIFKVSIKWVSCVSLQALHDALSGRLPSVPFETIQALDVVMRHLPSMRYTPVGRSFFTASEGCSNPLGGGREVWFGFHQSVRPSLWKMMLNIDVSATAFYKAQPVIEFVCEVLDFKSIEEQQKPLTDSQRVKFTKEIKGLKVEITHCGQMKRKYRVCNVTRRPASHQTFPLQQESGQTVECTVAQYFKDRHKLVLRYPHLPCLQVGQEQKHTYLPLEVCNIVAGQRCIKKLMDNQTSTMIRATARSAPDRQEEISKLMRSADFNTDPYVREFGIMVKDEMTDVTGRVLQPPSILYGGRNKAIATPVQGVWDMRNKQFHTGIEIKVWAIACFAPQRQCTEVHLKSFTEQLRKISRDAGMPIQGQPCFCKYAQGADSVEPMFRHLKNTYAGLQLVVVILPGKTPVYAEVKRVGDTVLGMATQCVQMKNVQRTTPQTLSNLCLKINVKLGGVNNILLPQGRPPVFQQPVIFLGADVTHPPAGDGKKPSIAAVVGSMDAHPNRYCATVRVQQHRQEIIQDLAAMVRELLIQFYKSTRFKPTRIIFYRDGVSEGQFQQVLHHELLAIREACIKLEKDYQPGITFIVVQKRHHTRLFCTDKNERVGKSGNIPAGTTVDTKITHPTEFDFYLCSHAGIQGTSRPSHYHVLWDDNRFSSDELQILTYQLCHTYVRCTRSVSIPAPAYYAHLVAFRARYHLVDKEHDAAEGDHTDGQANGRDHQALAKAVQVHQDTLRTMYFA
Sequence of AGO2 L192P (Q9UKV8 whole entry L192P/S387D/S824A/S828D/S831D/S834A): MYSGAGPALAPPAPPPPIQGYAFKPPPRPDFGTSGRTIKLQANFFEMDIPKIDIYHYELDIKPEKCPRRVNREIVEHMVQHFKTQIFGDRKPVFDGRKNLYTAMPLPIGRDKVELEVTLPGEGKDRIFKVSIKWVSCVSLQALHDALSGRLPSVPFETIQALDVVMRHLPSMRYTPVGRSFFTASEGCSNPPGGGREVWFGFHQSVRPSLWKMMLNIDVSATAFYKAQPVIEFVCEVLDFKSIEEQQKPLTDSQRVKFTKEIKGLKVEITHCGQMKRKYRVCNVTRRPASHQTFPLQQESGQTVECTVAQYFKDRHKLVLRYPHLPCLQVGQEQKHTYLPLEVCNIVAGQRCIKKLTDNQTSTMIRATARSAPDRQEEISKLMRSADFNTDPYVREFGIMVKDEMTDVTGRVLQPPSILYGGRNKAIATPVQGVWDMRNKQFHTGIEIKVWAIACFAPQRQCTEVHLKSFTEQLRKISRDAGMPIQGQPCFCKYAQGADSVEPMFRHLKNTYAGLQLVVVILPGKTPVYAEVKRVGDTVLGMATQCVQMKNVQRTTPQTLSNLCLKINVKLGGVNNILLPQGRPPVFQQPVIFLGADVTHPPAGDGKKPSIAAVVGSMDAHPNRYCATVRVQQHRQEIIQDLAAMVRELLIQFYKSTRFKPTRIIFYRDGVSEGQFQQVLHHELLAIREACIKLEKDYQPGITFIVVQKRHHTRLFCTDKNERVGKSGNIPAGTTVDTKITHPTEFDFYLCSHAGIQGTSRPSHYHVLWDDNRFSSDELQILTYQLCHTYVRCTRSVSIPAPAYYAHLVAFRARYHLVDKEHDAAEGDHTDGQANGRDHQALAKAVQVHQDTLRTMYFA

B1: GTGCTTTG (ssRNA)
RNA 1: GAGUUCUACAGUCCGACGAUCCCAACGUGCUUUGCACCUGGAAUUCUCGGGUGCCAA
RNA 2: UGGAGUGUGACAAUGGUGUUUG
DNA 1: GATCGTCGGACTGTAGAACTC
DNA 2: TTGGCACCCGAGAATTCCA
modifications: constant regions annealed to DNA blockers; guide miR-122 5' phosphate
As for B1, the binding signal with AGO2 L192P is 0.45 fold enrichment over input; in the assay with AGO2 A367P it was 0.177 fold enrichment over input; in the assay with AGO2 T357M, 0.623 fold enrichment over input.

B2: ACATTCTG (ssRNA)
RNA 1: GAGUUCUACAGUCCGACGAUCCCAACACAUUCUGCACCUGGAAUUCUCGGGUGCCAA
RNA 2: UGGAGUGUGACAAUGGUGUUUG
DNA 1: GATCGTCGGACTGTAGAACTC
DNA 2: TTGGCACCCGAGAATTCCA
modifications: constant regions annealed to DNA blockers; guide miR-122 5' phosphate
Regarding B2, the binding signal with AGO2 L192P was 0.392 fold enrichment over input; with AGO2 A367P, 0.13 fold enrichment over input; with AGO2 T357M it was 0.531 fold enrichment over input.

B3: GCGCTTTA (ssRNA)
RNA 1: GAGUUCUACAGUCCGACGAUCCCAACGCGCUUUACACCUGGAAUUCUCGGGUGCCAA
RNA 2: UGGAGUGUGACAAUGGUGUUUG
DNA 1: GATCGTCGGACTGTAGAACTC
DNA 2: TTGGCACCCGAGAATTCCA
modifications: constant regions annealed to DNA blockers; guide miR-122 5' phosphate
Take B3: the binding signal is 0.493 fold enrichment over input with AGO2 L192P, 0.201 fold enrichment over input in the assay with AGO2 A367P and 0.695 fold enrichment over input with AGO2 T357M.

B4: GCGTTCTA (ssRNA)
RNA 1: GAGUUCUACAGUCCGACGAUCCCAACGCGUUCUACACCUGGAAUUCUCGGGUGCCAA
RNA 2: UGGAGUGUGACAAUGGUGUUUG
DNA 1: GATCGTCGGACTGTAGAACTC
DNA 2: TTGGCACCCGAGAATTCCA
modifications: constant regions annealed to DNA blockers; guide miR-122 5' phosphate
Turning to B4, the binding signal in the assay with AGO2 L192P is 0.449 fold enrichment over input; with AGO2 A367P it was 0.169 fold enrichment over input; with AGO2 T357M, 0.609 fold enrichment over input.

B5: GCATTTTA (ssRNA)
RNA 1: GAGUUCUACAGUCCGACGAUCCCAACGCAUUUUACACCUGGAAUUCUCGGGUGCCAA
RNA 2: UGGAGUGUGACAAUGGUGUUUG
DNA 1: GATCGTCGGACTGTAGAACTC
DNA 2: TTGGCACCCGAGAATTCCA
modifications: constant regions annealed to DNA blockers; guide miR-122 5' phosphate
B5: the binding signal in the assay with AGO2 L192P was 0.476 fold enrichment over input; with AGO2 A367P it was 0.18 fold enrichment over input; with AGO2 T357M, 0.643 fold enrichment over input; in the assay with AGO2 F182del it was 0.123 fold enrichment over input.

B6: ATGCTTTA (ssRNA)
RNA 1: GAGUUCUACAGUCCGACGAUCCCAACAUGCUUUACACCUGGAAUUCUCGGGUGCCAA
RNA 2: UGGAGUGUGACAAUGGUGUUUG
DNA 1: GATCGTCGGACTGTAGAACTC
DNA 2: TTGGCACCCGAGAATTCCA
modifications: constant regions annealed to DNA blockers; guide miR-122 5' phosphate
Turning to B6, the binding signal was 0.487 fold enrichment over input with AGO2 L192P, 0.175 fold enrichment over input with AGO2 A367P and 0.582 fold enrichment over input in the assay with AGO2 T357M.

B7: GTACCCCA (ssRNA)
RNA 1: GAGUUCUACAGUCCGACGAUCCCAACGUACCCCACACCUGGAAUUCUCGGGUGCCAA
RNA 2: UGGAGUGUGACAAUGGUGUUUG
DNA 1: GATCGTCGGACTGTAGAACTC
DNA 2: TTGGCACCCGAGAATTCCA
modifications: constant regions annealed to DNA blockers; guide miR-122 5' phosphate
As to B7, the binding signal with AGO2 L192P was 0.497 fold enrichment over input; in the assay with AGO2 A367P it was 0.247 fold enrichment over input; in the assay with AGO2 T357M, 0.616 fold enrichment over input; with AGO2 F182del, 0.455 fold enrichment over input.

B8: GCACCCTG (ssRNA)
RNA 1: GAGUUCUACAGUCCGACGAUCCCAACGCACCCUGCACCUGGAAUUCUCGGGUGCCAA
RNA 2: UGGAGUGUGACAAUGGUGUUUG
DNA 1: GATCGTCGGACTGTAGAACTC
DNA 2: TTGGCACCCGAGAATTCCA
modifications: constant regions annealed to DNA blockers; guide miR-122 5' phosphate
B8: the binding signal in the assay with AGO2 L192P was 0.416 fold enrichment over input; with AGO2 A367P it was 0.171 fold enrichment over input; in the assay with AGO2 T357M, 0.566 fold enrichment over input; with AGO2 F182del it was 0.176 fold enrichment over input.

B9: GCATCTTA (ssRNA)
RNA 1: GAGUUCUACAGUCCGACGAUCCCAACGCAUCUUACACCUGGAAUUCUCGGGUGCCAA
RNA 2: UGGAGUGUGACAAUGGUGUUUG
DNA 1: GATCGTCGGACTGTAGAACTC
DNA 2: TTGGCACCCGAGAATTCCA
modifications: constant regions annealed to DNA blockers; guide miR-122 5' phosphate
For B9, the binding signal was 0.487 fold enrichment over input with AGO2 L192P, 0.189 fold enrichment over input in the assay with AGO2 A367P and 0.676 fold enrichment over input with AGO2 T357M.

B10: ATACCCCA (ssRNA)
RNA 1: GAGUUCUACAGUCCGACGAUCCCAACAUACCCCACACCUGGAAUUCUCGGGUGCCAA
RNA 2: UGGAGUGUGACAAUGGUGUUUG
DNA 1: GATCGTCGGACTGTAGAACTC
DNA 2: TTGGCACCCGAGAATTCCA
modifications: constant regions annealed to DNA blockers; guide miR-122 5' phosphate
As for B10, the binding signal was 0.5 fold enrichment over input in the assay with AGO2 L192P, 0.177 fold enrichment over input in the assay with AGO2 A367P, 0.552 fold enrichment over input in the assay with AGO2 T357M and 0.199 fold enrichment over input with AGO2 F182del.

B11: GCGCCCTG (ssRNA)
RNA 1: GAGUUCUACAGUCCGACGAUCCCAACGCGCCCUGCACCUGGAAUUCUCGGGUGCCAA
RNA 2: UGGAGUGUGACAAUGGUGUUUG
DNA 1: GATCGTCGGACTGTAGAACTC
DNA 2: TTGGCACCCGAGAATTCCA
modifications: constant regions annealed to DNA blockers; guide miR-122 5' phosphate
Consider B11, for which the results for the binding signal with AGO2 L192P, in the assay with AGO2 A367P and in the assay with AGO2 T357M were 0.424 fold enrichment over input, 0.172 fold enrichment over input and 0.675 fold enrichment over input, respectively.
